Measurements published in the supplement of paper PMC10011410.
± gives the standard deviation of the averaged measurements.

Test system: AmpC beta-lactamase (E. coli)
Assay: AmpC inhibition relative to DMSO; higher = more inhibition
Method: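 Aggregation counter-screen: inhibition of E. coli AmpC beta-lactamase (5 nM, nitrocefin substrate, 50 mM sodium phosphate pH 7.0, RT, 5 min) by KAT inhibitors at 4, 11, 33 and 100 uM, with or without 0.01% Triton X-100. Percent inhibition is relative to DMSO controls. Four technical replicates.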

[1] = 4 µM, detergent: 0.01% Triton X-100
[2] = 11 µM, detergent: 0.01% Triton X-100
[3] = 33 µM, detergent: 0.01% Triton X-100
[4] = 100 µM, detergent: 0.01% Triton X-100
[5] = 100 µM, detergent: no detergent

Row | Structure (SMILES) | AmpC inhibition [1] [%] | AmpC inhibition (4 µM, detergent: no detergent) [%] | AmpC inhibition [2] [%] | AmpC inhibition (11 µM, detergent: no detergent) [%] | AmpC inhibition [3] [%] | AmpC inhibition (33 µM, detergent: no detergent) [%] | AmpC inhibition [4] [%] | AmpC inhibition [5] [%]
1 | Cc1cc(-c2ccccc2)cc(C(=O)NNS(=O)(=O)c2ccccc2)c1F | 10.3 ± 2.6 | 7.83 ± 8 | 6.24 ± 2.3 | 9.5 ± 7 | 1.15 ± 3 | 15 ± 4.6 | 8.19 ± 9.7 | 53.4 ± 7.8
2 | COc1cc(/C=C/C(=O)CC(=O)/C=C/c2ccc(O)c(OC)c2)ccc1O | 10.4 ± 4.2 | 5.89 ± 9 | 5.4 ± 4.4 | 39.2 ± 7.2 | -1.8 ± 2.5 | 71.1 ± 12 | -2.46 ± 13 | 67.3 ± 7.6
3 | CNC(=O)Nc1ccc2c(c1)[C@@]1(CC2)OC(=O)N(CC(=O)N(Cc2ccc(F)cc2)[C@@H](C)C(F)(F)F)C1=O | 9.1 ± 0.37 | 2.44 ± 8.2 | 6.71 ± 1 | 7.48 ± 3.8 | -0.0601 ± 2.8 | -5.13 ± 2 | -4.9 ± 5.7 | -1.81 ± 4.7
4 | COc1ccc(/C(Cl)=C(\C=O)c2ccc(OC)cc2)cc1 | 2.6 ± 2.4 | 17.8 ± 21 | 4.97 ± 1.2 | 3.2 ± 5.5 | 1.35 ± 3.3 | -9.16 ± 9.6 | -4.79 ± 8.1 | 1.57 ± 3.4
5 | CC1=NN(c2ccc(C(=O)O)cc2)C(=O)/C1=C\c1ccc(-c2cc(C)c(C)cc2[N+](=O)[O-])o1 | 1.81 ± 2.9 | -0.0252 ± 5.8 | 8.78 ± 2.2 | -41.4 ± 11 | 5.34 ± 3.4 | -43.6 ± 23 | 5.65 ± 3.5 | 4.46 ± 2.3
